LGR2 inh: blocks bursicon-induced cAMP signaling via Drosophila LGR2; HEK293 LGR2, CRE-luciferase, bursicon-stimulated, 4 h; AID 720647; 380,000 compounds, 0.35% hits; inhibition, % at 9.99 µM;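 active = drop in luminescence signal, shown as inhibition above about 50% in the replicate tests, limit read from the data, passing the limit was not always enough; inconclusive = probably only some replicates passing the limit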;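 also: agonist challenge used bursicon conditioned medium at about half maximal strength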
HSP90 refold inh: inhibitors of HSP90 luciferase refolding in rabbit reticulocyte lysate; inhibition, % at 5.6 µM; luciferase refolding luminescence, 3 h; 290,000 compounds, 0.91% hits; AID 1789;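 active = inhibition above the screen-wide mean plus 3 SD, computed separately per campaign, cut at about 16% in these data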;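 also: 0% = DMSO wells and 100% = 60 µM geldanamycin wells; inhibitors lower the luminescence because luciferase stays unfolded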
TWEAK Fn14 block: inhibitors of TWEAK-Fn14 interaction signaling | TWEAK-stimulated Fn14 reporter cells, luciferase luminescence, 8 h | inhibition, % at 10 µM | 360,000 compounds, 2% hits; in the data active = inhibition above about 50%
TROY NFkB inh: TROY signaling inhibition; 360,000 compounds, 0.98% hits; AID 1347056; inhibition, % at 10 µM; Q293 LMP1-TROYcd NF-kB luciferase reporter, 4 h;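 active = compounds whose plate-normalised and pattern-corrected inhibition of the luciferase reporter signal at the single screening dose is 50% or more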
* hit, by the source's call; u = inconclusive; x = no result shown. Sampled rows, rich in hits. Any-hit rate of the full collection: about 2.2%.

SMILES	LGR2 inh	HSP90 refold inh	TWEAK Fn14 block	TROY NFkB inh
C[C@@H]1CN([C@H](C)CO)C(=O)c2cccc(NC(=O)c3nc4ccccc4s3)c2O[C@H]1CN(C)Cc1ccncc1	-16	x	x	x
CC(C)(C)n1nc2c(c1NC(=O)c1ccc(Cl)c([N+](=O)[O-])c1)CS(=O)(=O)C2	-13	-5	54*	49
COc1ccc(-c2nn(-c3ccccc3)cc2C(=O)NC(=S)NNC(=O)c2ccncc2)cc1	26	4	60*	35
CCOc1ccc(OCc2cccc(C(=O)O)c2)cc1	102*	x	46	-30
N#C/C(=C\c1cccc(Br)c1)C(=O)N1CCCCC1	11	17*	24	-18
COc1cccc(C#Cc2ccc([C@@H]3[C@@H](CO)N(C(=O)C4CCC4)[C@H]3C#N)cc2)c1	100*	x	x	x
COc1cc(/C=N/Nc2nc(Nc3ccccc3)nc(-n3nc(C)cc3C)n2)cc(OC)c1OC	-9	1	45	-2
Cc1nc([N+](=O)[O-])c(Br)n1CC(=O)c1ccccc1	x	3	37	20
CC(=NNc1ccc2ccccc2n1)c1ccccc1O	95*	x	100*	74*
O=C(NCc1ccccn1)C1CCN(S(=O)(=O)c2ccccc2)CC1	x	-2	88*	x
O=C1c2ccccc2CN2C(=O)c3ccccc3CN12	2	3	7	6
CN1[C@@H]2c3ccc(/C=C/c4ccccc4)c(=O)n3C[C@H]1[C@H](CO)[C@H]2C(=O)NC1CCCC1	-1	x	x	x
CCOC(=O)c1c(C)[nH]c(C)c1C(=O)CSc1nc2ccccc2c(=O)n1-c1ccc(CC)cc1	0	-1	50*	14
Cc1nc2ccccc2c2oc(C(=O)NCC3COc4ccccc4O3)cc12 (stereo not drawn)	-24	-2	93*	73*
O=C(/C=C/c1ccccc1)NC(NC(=S)Nc1cccc(Cl)c1)C(Cl)(Cl)Cl (stereo not drawn)	x	-2	63*	34
CCCCC(=O)/C=C/n1c(=S)oc2ccccc21	-64	0	96*	42
Cc1onc(-c2c(F)cccc2Cl)c1C(=O)Nc1ccc(S(=O)(=O)N2CCOCC2)cc1	15	x	4	7
O=C(Nc1nccs1)c1ccc2sc([C@H]3C[C@H](O)[C@@H](CO)O3)nc2c1	-19	x	0	-34
CC(C)Oc1ccc2c(=O)c(-c3ccccc3)coc2c1	x	0	14	-28
Cc1ccc2[nH]c3c(=O)n(CCc4cnc[nH]4)cnc3c2c1	x	0	15	53*
CC1CCC/C(=C\Nc2ccc(O)cc2)C1=O (stereo not drawn)	x	4	14	-1
CCN1[C@@H]2c3ccc(-c4ccccc4F)c(=O)n3C[C@H]1[C@H](CO)[C@H]2C(=O)N1CCCCC1	-19	x	x	x
CO[C@@H]1CN(C)C(=O)c2ccc(NC(=O)c3ccccc3F)cc2OC[C@H](C)NC[C@@H]1C	-9	x	x	x
COCCNC(=O)C[C@@H]1CC[C@@H]2[C@@H](COc3ccc(NS(=O)(=O)c4ccc(Cl)cc4)cc3C(=O)N2C)O1	-9	x	x	x
C[C@@H]1CCCCO[C@@H](CN(C)Cc2ccccc2)[C@@H](C)CN([C@@H](C)CO)C(=O)c2cc(NS(=O)(=O)c3ccc(Cl)cc3)ccc2O1	10	x	x	x
SMILES	LGR2 inh	HSP90 refold inh	TWEAK Fn14 block	TROY NFkB inh
COc1cccc(CNC(=O)c2cc3c(C)nc4ccccc4c3o2)c1	8	0	52*	44
COc1cc(/C=N/NC(=S)Nc2cccc(C(=O)O)c2)ccc1O	91*	9	-16	-60
Cc1cccc2sc(NNC(=O)c3ccc(S(=O)(=O)N4CC(C)CC(C)C4)cc3)nc12 (stereo not drawn)	46	6	64*	51*
COc1ccccc1-c1ccc2c(c1)[C@H]1[C@H](CCN1S(=O)(=O)c1cccc(C)c1)[C@H](CO)N2	-13	x	x	x
CCOC(=O)c1sc(NC(=O)Nc2ccccc2Cl)cc1C	15	-1	70*	69*
CC(=O)N(C)C[C@H]1Oc2ncc(C#Cc3cccnc3)cc2C(=O)N([C@@H](C)CO)C[C@@H]1C	-19	x	x	x
CCOC(=O)N1CCc2cc(OC)c(OC)c3c2c1cc1cc(OC)c(OC)cc13	18	x	54*	15
CCC(=O)N1C[C@H](C)[C@@H](OC)CN(C)C(=O)c2ccc(NC(=O)c3cnccn3)cc2OC[C@H]1C	15	x	x	x
COc1ccc(C[C@H]2CCc3cnnn3COC[C@@H](C(C)C)NC2=O)cc1	-3	x	x	x
CC(C)c1ccc(NC(=O)Nc2nc(C(N)C(C)C)cs2)cc1 (stereo not drawn)	9	x	0	5
CC(=O)/C(N=Nc1cccc(C(F)(F)F)c1)=C(\C)O	x	2	15	-3
CCN(CC)CCN1C(=O)/C(=C\c2ccc(Cl)c([N+](=O)[O-])c2)SC1=Nc1ccc(OC)cc1	19	4	99*	74*
COc1ccc(CCNC2=C(Cl)C(=O)N(CCc3ccc(OC)c(OC)c3)C2=O)cc1OC	x	-1	51*	11
O=C1NC[C@H](CCCCN2C[C@H](Cc3ccccc3)N(CCC3CCCCC3)C(=O)C2=O)N(CCC2CCCCC2)C1=O	5	x	27	77*
Nc1ccccc1S(=O)(=O)NC1=NCCCCC1	11	-3	104*	-15
COc1ccc(NC(=O)CCCC(=O)NCCc2ccc(OC)c(OC)c2)cc1	-1	3	89*	-13
Oc1ccc(-c2n[nH]c(C(F)(F)F)c2-c2ccccc2)c(O)c1	4	1	56*	31
CCC(CC)C(=O)Nc1cccc(C(=O)Nc2ccc(S(N)(=O)=O)cc2)c1	x	2	-1	14
CC(=O)Nc1ccc(NC(=O)COc2ccc(Cl)cc2Cl)cc1	4	1	-4	-26
O=C(O)c1cccc(S(=O)(=O)Nc2ccc(-c3ccccc3)cc2)c1	-8	x	-14	-15
CCCN1[C@@H]2c3ccc(-c4ccncc4)c(=O)n3C[C@H]1[C@H](CO)[C@H]2C(=O)N1CCCCC1	5	x	x	x
C[C@H](CO)N1C[C@H](C)[C@@H](CN(C)Cc2cncnc2)Oc2ncc(C#CC3CCCCC3)cc2C1=O	-8	x	x	x
CC(C)CC(NC(N)=O)C(=O)Nc1ccc2c(c1)OCO2 (stereo not drawn)	-22	-1	-12	-27
